This is part of a sample that, as a whole, favours compounds with a hit. Of some 83,000 tested, about 20% had one in any assay.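 Method: cells in 96-well plates; compound added at one concentration; 48 h incubation; percent growth measured; values under 10 scored active.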 Activity calls are given as the source filed them.
What follows are compounds tested on NCI-H226 lung (assay: NCI-60 one-dose screen, 48 h (100 = growth as untreated, 0 = no growth, -100 = all killed)). Conditions: 10 µM unless noted.

Structure (SMILES) | growth
CC(=O)c1cc2c(N)c(C(=O)Nc3ccccn3)sc2nc1C | 86.8% (inactive)
CCOC(=O)c1sc(/N=C2\NC(=O)/C(=C/c3ccc(N4CCN(C)CC4)cc3)S2)nc1C | 99.7% (inactive)
O=C(/C(=C/c1ccc([N+](=O)[O-])cc1)SCc1ccc(F)cc1)c1ccc(Cl)cc1 | 64.6% (inactive)
Cc1cnc(-c2ccc(-c3ccc(NC(=O)Nc4c(F)cc(F)cc4F)cc3F)c3c2C(=O)NC3)[nH]1 | 65.6% (inactive)
COc1ccc(Nc2cc(NC(=O)CNc3cc(OC)c(Cl)c(OC)c3Cl)ncn2)cc1 | 68.5% (inactive)
Nc1n[nH]c2cccc(C#Cc3cccc(NC(=O)c4cc(N5CCOCC5)cc(C(F)(F)F)c4)c3)c12 | 43.9% (inactive)
CC(C)(C)CC(C)(C)Cc1ccc(OCCOCC[N+](C)(C)Cc2ccccc2)cc1 | 38.1% (inactive)
CCOCc1cc(C(C)(C)C)ccc1O | 97.4% (inactive)
C=C1C(=O)O[C@H]2[C@H]1CC/C(COC(=O)Nc1nc3ccccc3[nH]1)=C\CC[C@@]1(C)O[C@@H]21 | 79.8% (inactive)
C=C(C)[C@@H]1CC[C@]2(C(=O)n3ccnc3)CC[C@]3(C)[C@H](CC[C@@H]4[C@@]5(C)CCCNC(C)(C)[C@@H]5CC[C@]43C)[C@@H]12 | 64.5% (inactive)
C=C(C)[C@@H]1CC[C@]2(C(=O)O)CC[C@]3(C)[C@H](CC[C@@H]4[C@@]5(C)C[C@@H](CC#Cc6ccccc6C)C(=O)C(C)(C)[C@@H]5CC[C@]43C)[C@@H]12 | 23.7% (inactive)
Clc1ccc2c(NCCCNC3CCCCC3)ccnc2c1 | 108% (inactive)
CN(C)C(CNc1oc(-c2cccc3ccccc23)nc1C#N)c1ccco1 (stereo not drawn) | 101% (inactive)
c1cc(CNC23CC4CC(CC(C4)C2)C3)cc(C[N+](Cc2cccc(CNC34CC5CC(CC(C5)C3)C4)c2)(Cc2cccc(CNC34CC5CC(CC(C5)C3)C4)c2)Cc2cccc(CNC34CC5CC(CC(C5)C3)C4)c2)c1 (stereo not drawn) | 33.5% [42 µM] (inactive)
O=C1CCc2ccccc2N1 | 104% (inactive)
Cc1cnc(SCc2ccc(Cl)cc2Cl)nc1Nc1ccc(Cl)c(Cl)c1 | 101% (inactive)
COc1cc(C2=NN(C(C)=O)C(c3cccc(Nc4ccnc5cc(C(F)(F)F)ccc45)c3)C2)cc(OC)c1OC (stereo not drawn) | 66.5% (inactive)
CCOC(=O)c1c(-c2ccc(O)cc2)c(C#N)c2c(C#N)c(N)nn2c1N | 69.3% (inactive)
CN(C)CCCn1c2c(c3cc(-c4ccco4)ccc3c1=O)C(=O)c1ccccc1-2 | 77.2% (inactive)
Nc1cc(N)c(S(=O)(=O)O)cc1N=Nc1cc([N+](=O)[O-])ccc1O | 101% (inactive)
COc1cc(/C=N/Nc2nc(-c3ccc(F)cc3)c(C#N)c(N3CCOCC3)n2)ccc1O | 97.8% (inactive)
COc1cc(-c2csc(NC(=O)Nc3ccc(Cl)cc3)n2)cc(OC)c1OC | 32.6% (inactive)
N#CCNc1ccc(C(=O)O)cc1 | 95.3% (inactive)
CCOC(=O)c1ccc(Nc2ncnc3ccc(NC(=O)c4ccccc4)cc23)cc1 | 78.2% (inactive)
COC(=O)/C=C/c1cc(OC(C)=O)c2c(c1)C(C(=O)OC)C(c1ccc(OC(C)=O)c(OC(C)=O)c1)O2 (stereo not drawn) | 81.7% (inactive)

The compounds below were run on HOP-62 NSCLC in the same assay as above. Conditions: 10 µM unless noted.

Structure (SMILES) | growth
O=C1CC(c2ccc(O)c(O)c2)Oc2cc(O)c([C@@H]3O[C@H](CO)[C@@H](O)[C@H](O)[C@H]3O)c(O)c21 (stereo partly drawn) | 105% (inactive)
O=C(NCc1ccccc1)c1ccc2c(c1)NC(=O)[C@@H]1CCCN21 | 103% (inactive)
CCc1ccc(OCc2ccccc2C(=O)Nc2ccc3nc(C)cc(N)c3c2)cc1 | -78.6% (active)
CSc1cccc(NC(=O)Nc2nc3c(C)cccc3s2)c1 | 87.4% (inactive)
COC(=O)[C@]1(C)CCC[C@]2(C)[C@H]3C[C@H]4C(C(C)C)=C[C@]3(CC[C@H]21)[C@@H]1C(=O)N(CCC#N)C(=O)[C@@H]14 | 89.9% (inactive)
CC1=C(CCCOC(=O)NCCCl)C2=C(C)C3(CC3)[C@@](C)(O)C(=O)C2=C1 | -3.61% (active)
COc1ccc2[nH]c(-c3ccccc3)c(C=C(C#N)C#N)c2c1 | 37.4% (inactive)
Cc1nn(-c2ccc(-c3ccc(OC(F)(F)F)cc3)cc2)c2nc(-c3ccccc3)nc(N)c12 | 95.8% (inactive)
O=S(=O)(O)c1ccc(N=NSc2ccc3ccccc3c2)cc1 | 108% (inactive)
O=c1c2ccccc2n(CC(O)CN2CCCC2)c2c(Br)cccc12 (stereo not drawn) | 100% (inactive)
CS(=O)(=O)O[C@@H]1C(=O)N(c2cc3c4ccccc4ccc3c3ccccc23)[C@H]1c1ccc(F)cn1 | 35.2% (inactive)
CC(C)(C)c1nn(-c2ccccc2)c2c1COCN2Cc1ccc(Cl)cc1 | 93% (inactive)
Cc1cc(NC(=O)CNc2nc(Oc3ccc(F)cc3)nc(-c3ccc(F)cc3)n2)ccc1Cl | 94.5% (inactive)
CC(=O)c1cc2c(N)c(C(=O)Nc3ccccn3)sc2nc1C | 88.3% (inactive)
CCOC(=O)c1sc(/N=C2\NC(=O)/C(=C/c3ccc(N4CCN(C)CC4)cc3)S2)nc1C | 105% (inactive)
O=C(/C(=C/c1ccc([N+](=O)[O-])cc1)SCc1ccc(F)cc1)c1ccc(Cl)cc1 | 76.8% (inactive)
Cc1cnc(-c2ccc(-c3ccc(NC(=O)Nc4c(F)cc(F)cc4F)cc3F)c3c2C(=O)NC3)[nH]1 | 53.2% (inactive)
COc1ccc(Nc2cc(NC(=O)CNc3cc(OC)c(Cl)c(OC)c3Cl)ncn2)cc1 | 83.1% (inactive)
Nc1n[nH]c2cccc(C#Cc3cccc(NC(=O)c4cc(N5CCOCC5)cc(C(F)(F)F)c4)c3)c12 | 48.2% (inactive)

Structure (SMILES) | growth
CC(C)(C)CC(C)(C)Cc1ccc(OCCOCC[N+](C)(C)Cc2ccccc2)cc1 | 66.1% (inactive)
CCOCc1cc(C(C)(C)C)ccc1O | 95.2% (inactive)
C=C1C(=O)O[C@H]2[C@H]1CC/C(COC(=O)Nc1nc3ccccc3[nH]1)=C\CC[C@@]1(C)O[C@@H]21 | 89.9% (inactive)
C=C(C)[C@@H]1CC[C@]2(C(=O)n3ccnc3)CC[C@]3(C)[C@H](CC[C@@H]4[C@@]5(C)CCCNC(C)(C)[C@@H]5CC[C@]43C)[C@@H]12 | 66.3% (inactive)
C=C(C)[C@@H]1CC[C@]2(C(=O)O)CC[C@]3(C)[C@H](CC[C@@H]4[C@@]5(C)C[C@@H](CC#Cc6ccccc6C)C(=O)C(C)(C)[C@@H]5CC[C@]43C)[C@@H]12 | 32.5% (inactive)
Clc1ccc2c(NCCCNC3CCCCC3)ccnc2c1 | 91.1% (inactive)
CN(C)C(CNc1oc(-c2cccc3ccccc23)nc1C#N)c1ccco1 (stereo not drawn) | 94.9% (inactive)
c1cc(CNC23CC4CC(CC(C4)C2)C3)cc(C[N+](Cc2cccc(CNC34CC5CC(CC(C5)C3)C4)c2)(Cc2cccc(CNC34CC5CC(CC(C5)C3)C4)c2)Cc2cccc(CNC34CC5CC(CC(C5)C3)C4)c2)c1 (stereo not drawn) | 33.1% [42 µM] (inactive)
O=C1CCc2ccccc2N1 | 102% (inactive)
Cc1cnc(SCc2ccc(Cl)cc2Cl)nc1Nc1ccc(Cl)c(Cl)c1 | 93.4% (inactive)
COc1cc(C2=NN(C(C)=O)C(c3cccc(Nc4ccnc5cc(C(F)(F)F)ccc45)c3)C2)cc(OC)c1OC (stereo not drawn) | 63.9% (inactive)
CCOC(=O)c1c(-c2ccc(O)cc2)c(C#N)c2c(C#N)c(N)nn2c1N | 66.6% (inactive)
CN(C)CCCn1c2c(c3cc(-c4ccco4)ccc3c1=O)C(=O)c1ccccc1-2 | 59.2% (inactive)
Nc1cc(N)c(S(=O)(=O)O)cc1N=Nc1cc([N+](=O)[O-])ccc1O | 90.6% (inactive)
COc1cc(/C=N/Nc2nc(-c3ccc(F)cc3)c(C#N)c(N3CCOCC3)n2)ccc1O | 104% (inactive)
COc1cc(-c2csc(NC(=O)Nc3ccc(Cl)cc3)n2)cc(OC)c1OC | 38.5% (inactive)
N#CCNc1ccc(C(=O)O)cc1 | 98.3% (inactive)
CCOC(=O)c1ccc(Nc2ncnc3ccc(NC(=O)c4ccccc4)cc23)cc1 | 98.8% (inactive)
COC(=O)/C=C/c1cc(OC(C)=O)c2c(c1)C(C(=O)OC)C(c1ccc(OC(C)=O)c(OC(C)=O)c1)O2 (stereo not drawn) | 20% (inactive)

From PubChem BioAssay (NCI)
